High-throughput results as filed in PubChem BioAssay.
Rows were chosen to be rich in hits. Some 4.9% of all compounds tested hit in one or more screens of this group.
NALP1 yeast inh – blocks the NALP1 inflammasome reconstituted in yeast; AID 2071; S. cerevisiae NALP1/ASC/caspase-1 growth, X-gal OD620, 72 h; inhibition, % at 10 µM; 0.61% of 280,000 active; in the data active = inhibition mostly above about 24%, no sharp cut-off; inactive = mostly below about 32%
tim23-1 inh – inhibits growth of tim23-1 mutant yeast; AID 463212; 1.3% of 330,000 active; S. cerevisiae tim23-1 growth, BacTiter-Glo luminescence, 24 h; inhibition, % at 20 µM;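 active = growth inhibition of the mutant yeast at or above 50%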;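 also: temperature-sensitive mutant grown at 25 °C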
SKKanGAS inh – SKKanGAS growth inhibition; S. pyogenes SKKanGAS, kanamycin growth, BacTiter-Glo, 6 h; inhibition, % at 7.5 µM; 1.3% of 300,000 active; AID 1662;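 active = mean replicate score, as percent of positive control median, at least 50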;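 also: strain carries kanamycin resistance gene driven by streptokinase promoter and grows in 40 µg/ml kanamycin; loss of luminescence reflects streptokinase promoter inhibition or plain growth inhibition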
tim10-1 inh – tim10-1 yeast growth inhibition. S. cerevisiae tim10-1 ts strain growth, BacTiter-Glo, 24 h. inhibition, % at 20 µM. 2.2% of 330,000 active. AID 463190;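 active = inhibition of at least 40%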;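 also: mutant grown at 25 °C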
NLRP3 yeast inh – blocks the NALP3 inflammasome reconstituted in yeast; inhibition, % at 10 µM; AID 2825; Yeast reconstituted NLRP3/ASC/caspase-1, beta-gal luminescence, 24 h; 0.39% of 330,000 active;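 active = inhibition of 50% or more; inactive = inhibition below 50%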
TIM10 inh – TIM10 yeast growth inhibition; S. cerevisiae TIM10 strain growth, BacTiter-Glo luminescence, 24 h; inhibition, % at 10 µM; 1.4% of 330,000 active; AID 463195;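 active = inhibition of 40% or more at the single tested concentration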;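 also: wild-type TIM10 isogenic control strain grown at permissive 25 °C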
Of the large screens only hits and unclear results are named; the others gave an inactive call.

CC1(c2ccc(OC(F)F)cc2)NC(=O)N(CC(=O)Nc2ccc(OC(F)F)cc2)C1=O (stereo unspecified)	none
Oc1ccc(Cl)cc1C1=NNC(c2cccs2)C1 (stereo unspecified)	SKKanGAS inh 61
S=C(NCCc1ccccc1)Nc1ccccc1Cl	none
CCOC(=O)C1=CN(Cc2ccco2)S(=O)(=O)N(CC)C1c1ccccc1 (stereo unspecified)	none (no result: NALP1 yeast inh, SKKanGAS inh, NLRP3 yeast inh)
CCc1nn(-c2ccccc2)c(N)c1C#N	none
COc1ccc(C(=O)NC(=S)N2CCOCC2)cc1OC	none
CCC(C)[C@@H](N)C(=O)N/N=C/c1ccc2ncccc2c1 (stereo partly specified)	none
C1CCCCCC2(CCCCC1)OCC(CN1CCOCC1)O2 (stereo unspecified)	NALP1 yeast inh 54.0
CN(CCOc1ccc(Cl)cc1)C(=O)c1cc([N+](=O)[O-])ccc1N1CCOCC1	none (no result: NALP1 yeast inh)
Cc1ccc(/C=C/C(=O)NC(=S)Nc2ccc(S(=O)(=O)Nc3cc(C)on3)cc2)cc1	SKKanGAS inh 52.4
CCc1ccc2nc(N3C(=O)C(O)=C(C(=O)c4ccco4)C3c3cccs3)sc2c1 (stereo unspecified)	SKKanGAS inh 88
CC1CCc2c(C(=O)Nc3cccc(-c4nn[nH]n4)c3)csc2C1 (stereo unspecified)	SKKanGAS inh 55.5
CN(C)CCNC(=S)Nc1ccccc1Cl	none
COc1cccc(-c2nnc3sc(-c4ccco4)nn23)c1	none
O=C1C=CC(=O)N1c1ccc(O)cc1	none
CC(C)(C)c1ccc(CSc2nc(N)cc(=O)[nH]2)cc1	none
Cc1ccc(C)c(NC(=O)CSc2nc3nc(-c4cccs4)cc(C(F)(F)F)c3c(=O)[nH]2)c1	SKKanGAS inh 57 (no result: NALP1 yeast inh)
O=S(=O)(N/N=C/c1ccc(Cl)cc1)c1ccc(Cc2ncc(C(F)(F)F)cc2Cl)s1	SKKanGAS inh 50
Cc1ccc(F)cc1S(=O)(=O)NCc1ccc(N2CCN(C)CC2)cc1	NALP1 yeast inh 31
Cc1cccc(C(=O)O/N=C(\N)c2ccc(Cl)cc2)c1	none
O=C(CCl)Nc1ccc(N=Nc2ccccc2)cc1	NALP1 yeast inh 78 (no result: tim23-1 inh, tim10-1 inh, NLRP3 yeast inh, TIM10 inh)
O=C(Nc1ccc(-c2nc3ccccc3[nH]2)cc1)c1ccc2c(c1)OCO2	none
O=C1/C(=C\c2cc(Br)cc(Br)c2O)SC(=S)N1Cc1ccccc1	SKKanGAS inh 79
O=c1cc(-c2ccccc2)nc2c(-c3ccccc3)c(C(F)(F)F)[nH]n12	SKKanGAS inh 56
CC1(C)Cc2ccccc2-c2c1c(=O)n(Cc1ccccc1)c1nnnn21	SKKanGAS inh 59.9
CC1CCN(S(=O)(=O)c2ccc(NC(=O)c3ccncc3)cc2)CC1	none
COc1ccccc1NS(=O)(=O)c1c(C(=O)N2CCCC2)c(C)n(C)c1C	none
N/C(=N\OC(=O)c1ccccc1Br)c1ccc([N+](=O)[O-])cc1	none
COc1ccc(-c2cc(C(=O)N/N=C/c3sccc3C)c3ccccc3n2)c(OC)c1	NALP1 yeast inh 41.0
COc1cc([N+](=O)[O-])cc(/C=N/NC(=O)c2cc(-c3ccccc3)nc3ccccc23)c1O	SKKanGAS inh 95
O=c1c2ccccc2cnn1-c1nc2ccccc2[nH]1	SKKanGAS inh 58.1 (no result: tim23-1 inh, tim10-1 inh, NLRP3 yeast inh, TIM10 inh)
COC(=O)c1[nH]c2c(c1C)C(=O)CCC2	NALP1 yeast inh 33.4
CCC(=O)OCC(=O)c1c(N)n(Cc2ccccc2)c(=O)n(C)c1=O	NALP1 yeast inh 32.1
COc1ccc(CNC(=O)Cn2nc(C)n3cccc3c2=O)cc1	none
Cc1cc(CNC(=O)COC(=O)c2ccc(Cl)c(N)c2)cc(C)c1O	none (no result: NALP1 yeast inh)
CC(C)n1cnc2cc(NC(=O)c3ccco3)ccc21	none
